From PubChem BioAssay come the findings set out here.

Structures are written as SMILES.

Assay [1] is described as follows: NFkB reporter suppression in cystic fibrosis bronchial cells – cell-based, uHTS hits, panel, cytotoxicity readout, dose response (AID 624344). To be noted: CF bronchial epithelial cells, PAF-induced NFkB reporter inhibition, with PAF, run 1; at 79 µM (top of the series) unless noted.
Experiment in assay [2]: as above
To be noted: CF bronchial epithelial cells, PAF-induced NFkB reporter inhibition, with PAF, run 2; at 79 µM (top of the series) unless noted.

With `CCOC(=O)/C=c1/s/c(=C\c2c(OC)ccc3ccccc23)c(=O)n1CC(=O)NCC1CCCO1` (centres undefined), the inhibition (in general, the drop in the measured response relative to a control, in per cent) in assay [1] is -195%; in assay [2], 46.6% [at 39.5 µM].

For the molecule `Cc1nn(-c2cccc(Cl)c2)c2nc(C(F)(F)F)[nH]c(=O)c12`, the inhibition in assay [1] came to 96%; in assay [2], 79.8%.

`CS(=O)(=O)Nc1cccc(-c2cc(NC=O)c3ncc(-c4ccc(F)cc4)n3c2)c1`: the inhibition was found to be 84% in assay [1] and 88.3% in assay [2].

Turning to `O=C1C(=Cc2ccccc2[N+](=O)[O-])Cc2ccccc21`, the inhibition amounted to 68.5% in assay [1] and 106% in assay [2].

On to `O=C(NNc1ccccc1Br)C(O)(c1cccc(C(F)(F)F)c1)c1cccc(C(F)(F)F)c1`, for which the inhibition was found to be 103% in assay [1] and 104% in assay [2].

`Nc1nc(N)nc(-c2cc(O)ccc2O)n1`: the inhibition was 105% in assay [1] and 116% in assay [2].

Take `CS(=O)(=O)Nc1ccc(-c2cnc3cccnn23)cc1`: the values for the inhibition in assay [1] and in assay [2] were 95.8% and 102%, respectively.

Regarding `NC(=O)c1nsc(C(=O)N(c2ccccc2)C(C(=O)NCc2ccc(F)cc2)c2ccc(O)cc2)c1N` (centres undefined), the results for the inhibition in assay [1] and in assay [2] were 102% and 108%, respectively.

As to `Cc1cc(C)cc(NS(=O)(=O)c2ccc(-c3cnc(C4CC4)o3)cc2)c1`, the inhibition is 110% in assay [1] and 106% in assay [2].

For the molecule `O=S(=O)(Nc1ccc(Cl)cc1NS(=O)(=O)c1ccccc1)c1ccccc1`, the inhibition in assay [1] was 114%; in assay [2] it was 85.8%.

Regarding `CCC(Oc1ccccc1)C(=O)Nc1ncc([N+](=O)[O-])s1` (centres undefined), the values for the inhibition in assay [1] and in assay [2] were 112% and 98.9%, respectively.

Turning to `COc1cc(NC(=O)c2csc(-c3ccncc3)n2)cc(C(=O)Nc2cccc(C(F)(F)F)c2)c1`, the figures for the inhibition in assay [1] and in assay [2] were 102% and 105%, respectively.

Consider `Fc1ccc(-n2cc(-c3ccccc3)c3c(N4CCOCC4)ncnc32)cc1`, for which the inhibition was 110% in assay [1] and 102% in assay [2].

As to `CC(=O)c1c(C)n(-c2ccc(C)cc2C)c2ccc(O)cc12`, the inhibition in assay [1] is 106%; in assay [2], 64%.

For `COc1ccc(-c2cc(C(F)(F)F)nc(S(=O)(=O)CCCC(=O)Nc3cccnc3Cl)n2)cc1OC`, the inhibition amounted to 99.5% in assay [1] and 99.1% in assay [2].

As to `COc1ccc(NC(=O)Cn2ncn3nc(-c4ccc(OC)cc4)cc3c2=O)cc1`, the inhibition in assay [1] was 102%; in assay [2], 107%.

Regarding `O=C(Nc1nnc(C(F)(F)F)s1)c1ccc(Br)s1`, the results for the inhibition in assay [1] and in assay [2] were 114% and 74.5%, respectively.

Regarding `NC(N)=NN=C(c1ccc(F)cc1)c1ccc(C(F)(F)F)cc1`, the inhibition came to 108% in assay [1] and 117% in assay [2].

Consider `CCOC(=O)C1(C(=O)OCC)COC(=O)C1CN1Cc2cc3ccccc3nc2C1` (centres undefined), for which the inhibition is 65.1% in assay [1] and 65.6% in assay [2].

As for `CC1=C(/C=C/C(C)=C/C=C/C(C)=C\C(=O)O)C(C)(C)CCC1`, the values for the inhibition in assay [1] and in assay [2] were 100% and 71.7%, respectively.

For `Cc1cc(C)c2nc(C(F)(F)F)c(C#N)c(N)c2c1`, the figures for the inhibition in assay [1] and in assay [2] were 97.7% and 90.1%, respectively.

For `O=C1OC(c2ccccc2)(c2cc(Br)ccc2O)c2ccccc21` (centres undefined), the inhibition in assay [1] came to 105%; in assay [2], 116%.

As to `COc1ccc(Nc2nc(-c3cccs3)nc3ccccc23)cc1S(=O)(=O)N1CCOCC1`, the values for the inhibition in assay [1] and in assay [2] were 104% and 102%, respectively.

With `O=c1[nH]c(C2CCN(S(=O)(=O)c3ccc4c(c3)OCCO4)CC2)nc2c1nnn2Cc1c(F)cccc1Cl`, the inhibition in assay [1] is 93%; in assay [2], 101%.

As for `Oc1ccc(C[C@H]2CNC(=S)N2CC2CCCN2C[C@H](Cc2ccc(O)cc2)N2C[C@H](Cc3ccc(O)cc3)N(CC3CCCCC3)C2=S)cc1` (some centres undefined), the figures for the inhibition in assay [1] and in assay [2] were 101% and 105%, respectively.

As to `COc1cccc(/C=N/n2c(C3CCCCC3)n[nH]c2=S)c1`, the inhibition is 97.2% in assay [1] and 106% in assay [2].

For the molecule `CS(=O)(=O)c1ccc2nc(NC(=O)Nc3cccc(Cl)c3)sc2c1`, the inhibition in assay [1] is 79.3%; in assay [2], 83.9%.

On to `CCOc1cccc(-c2nnc3sc(C4CCCCC4)nn23)c1`, for which the inhibition in assay [1] came to 102%; in assay [2], 116%.

In the case of `COc1ccc(-n2ncc3c(N4CCN(Cc5ccccc5)CC4)ncnc32)cc1`, the inhibition came out at 113% in assay [1] and 102% in assay [2].

As for `COc1ccc(N(CCCN2C(=O)c3cccc4cccc(c34)C2=O)C(=O)c2ccncc2)cc1`, the inhibition in assay [1] is 5.78%; in assay [2] it was 45.8%.

As for `O=C1NC(c2cccc3ccccc23)Nc2ccc(Cl)cc21` (centres undefined), the inhibition in assay [1] stood at 61.5%; in assay [2], 99.9%.

Consider `c1nc(NCc2ccc3c(c2)OCO3)c2cc(-c3ccoc3)ccc2n1`, for which the inhibition in assay [1] and in assay [2] was 102% in each case.

Regarding `O=C1/C(=C/c2cccnc2)CCc2c1[nH]c1ccccc21`, the inhibition in assay [1] was found to be 103%; in assay [2] it was 109%.

On to `COc1ccc(-n2nc(C(=O)NCC(=O)Nc3cc(OC)c(OC)c(OC)c3)c3ccccc3c2=O)cc1Cl`, for which the inhibition was found to be 96.2% in assay [1] and 95.1% in assay [2].

For `CCCC1/C(=N/O)CC(c2ccccc2)NC1c1ccccc1` (centres undefined), the results for the inhibition in assay [1] and in assay [2] were 106% and 98.7%, respectively.

`c1cnc2ccc(-n3ccnc3)cc2c1`: the inhibition in assay [1] was determined as 115%; in assay [2], 102%.

As to `Cc1cccc(C(=O)N[C@H](C(=O)Nc2nc3ccccc3[nH]2)C(C)C)c1`, the inhibition in assay [1] was found to be 101%; in assay [2], 70.1%.

As for `COC(=O)c1ccc(-c2ccc(OC)c([C@H]3[C@H]4C=CC[C@@H](C)[C@@H]4C(=O)N3Cc3ccccc3)c2)cc1`, the inhibition was 111% in assay [1] and 80% in assay [2].

For the molecule `C=C1C(=O)[C@]23C[C@H]1CC[C@H]2[C@]1(C)[C@@H](OC(C)=O)CC[C@@](C)(C(=O)O)[C@H]1C[C@@H]3O`, the inhibition in assay [1] was 97.6%; in assay [2], 94%.

As for `CC(C)OC(=O)c1cccc(C(=O)Nc2cccc(NC(=O)c3cccc(C(=O)OC(C)C)n3)n2)n1`, the inhibition stood at 103% [at 9.88 µM] in assay [1] and 109% [at 19.8 µM] in assay [2].

In the case of `COc1cc(NC(=O)c2cc3ccccc3cc2OC)ccc1NC(=O)c1cccs1`, the inhibition in assay [1] is 98.1%; in assay [2] it was 107%.

For `O=C(NCc1nc(-c2ccc(C(F)(F)F)cc2)no1)Nc1cc(Cl)cc(Cl)c1`, the inhibition was determined as 97.9% in assay [1] and 114% in assay [2].

For `CCCc1nc(Cl)c(C#N)c2c1CCCC2`, the inhibition amounted to 97.8% in assay [1] and 98.1% in assay [2].

Take `NC(=O)c1sc2nccc(Nc3ccccc3)c2c1N`: the figures for the inhibition in assay [1] and in assay [2] were 117% and 103%, respectively.

As for `COc1ccc(-c2cnc3c(NC=O)cc(-c4ccc(C(=O)N5CCOCC5)cc4)cn23)cc1OC`, the inhibition was determined as 106% in assay [1] and 99% in assay [2].

For the molecule `Cc1ccc(-n2nnnc2Sc2ccc(S(=O)(=O)NCCN(C)C)cc2[N+](=O)[O-])cc1`, the inhibition was found to be 104% in assay [1] and 114% in assay [2].

Turning to `COc1cc(-c2cnc3c(NC=O)cc(-c4ccc(C)cc4)cn23)cc(OC)c1OC`, the inhibition in assay [1] was found to be 70.3%; in assay [2] it was 70.5%.

`Cc1ccc(CNc2ncnc3ccc(-c4ccoc4C)cc23)o1`: the inhibition came to 103% in assay [1] and 89.6% in assay [2].

As to `COc1ccc(-c2cn[nH]c2-c2ccc(OCc3ccc([N+](=O)[O-])cc3)cc2O)cc1`, the values for the inhibition in assay [1] and in assay [2] were 105% and 115%, respectively.

For the molecule `C=CCn1c(Oc2ccccc2F)nc2c1c(=O)n(C)c(=O)n2C`, the inhibition in assay [1] turned out to be 95.6%; in assay [2], 93.3%.

As to `c1cncc(-c2ccc3ncnc(NCc4ccc5c(c4)OCO5)c3c2)c1`, the inhibition came to 112% in assay [1] and 101% in assay [2].

Take `O=c1[nH]nc(Sc2ncnc3sccc23)n1CCc1ccccc1`: the inhibition in assay [1] was found to be 100%; in assay [2], 105%.

As to `CCN(c1ccc(OC)cc1)c1ncnc2nc[nH]c12`, the inhibition came out at 108% in assay [1] and 98% in assay [2].

Consider `O=S(=O)(CC(CN1CCCC1)N1CCCC1)c1ccc2ccccc2c1` (centres undefined), for which the inhibition in assay [1] was 96.4%; in assay [2] it was 92.7%.

For `O=C(Nc1ccccc1)c1cc2ccccc2c(=O)s1`, the results for the inhibition in assay [1] and in assay [2] were 50.8% and 85.2%, respectively.

Turning to `COc1cc(C(=O)c2cc3c(cc2C)OCO3)cc(OC)c1OC`, the inhibition in assay [1] was found to be 48.2%; in assay [2] it was 51.8%.

On to `O=C(N/N=C/c1ccccc1)c1[nH]c2ccc(Br)cc2c1-c1ccccc1`, for which the inhibition in assay [1] is 76.6%; in assay [2], 79.5%.
